# Test results published in PubChem BioAssay AID2314 (National Center for Advancing Translational Sciences (NCATS), 2010).
# Several values for one entry are separate records, joined by “and”; a condition that tells them apart may be missing. Identical values can stand only once. Out of some 300,000 compounds screened, about 37,000 (12%) were called active. The full list was thinned out, with actives kept by preference. Values without a mark were called inactive. Cut-off read from the data, not from the text of the source: active = max response mostly above about 13% (no sharp cut-off); inactive = mostly below about 14%.
# Experiment: Cycloheximide Counterscreen for Small Molecule Inhibitors of Shiga Toxin; note: read at 38.3 µM for the half of the compounds with a filed dose; 0% is about no effect
# Settings: cell reporter, cycloheximide protein synthesis inhibition counterscreen; hits give high values
row,Compound,max response
1,COc1cc(CN2CCC(n3nccc3NC(=O)CCCc3ccccc3)CC2)ccc1O,-1.56%
2,CCOC(=O)c1[nH]c2ccc(OC)cc2c1NC(=O)CCN1CCN(Cc2ccccc2)CC1,2.39%
3,COc1ccc(CCNc2cc(C)nc3c(-c4ccc(Cl)cc4)c(C)nn23)cc1OC,-1.95%
4,Brc1ccccc1C1N=C(c2ccccc2)NO1 (stereo not drawn),46.9% (active)
5,CC(C)(C)SCCSC1=CC(=O)CC(c2ccccc2)C1 (stereo not drawn),48.7% (active)
6,Cc1cc(-c2ccc(S(=O)(=O)N3CCc4ccccc4C3)s2)on1,-3.48%
7,COc1ccc(C2=NS(=O)(=O)N(C)C(C(=O)N(C)Cc3ccccc3)=C2)cc1,-2.93%
8,Cc1noc(C)c1S(=O)(=O)Nc1cc(C(F)(F)F)ccc1N1CCOCC1,1.06%
9,CN(C(=O)c1cccc([N+](=O)[O-])c1)c1ccccc1C(=O)NCc1ccccc1,-2.25%
10,CCCCCCNS(=O)(=O)c1ccccc1Br,-2.52% and 6.23%
11,COc1ccc(NS(=O)(=O)c2cc(C(=O)Nc3ccccc3C(=O)O)ccc2C)cc1,1.17%
12,Cc1ccccc1-c1ccc(C(=O)O)s1,27.3%
13,Cc1ccc(-n2c(O)c(C=NCC3CCCO3)c(=O)[nH]c2=O)c(C)c1 (stereo not drawn),-0.95%
14,COCCCNC(NC(=O)c1ccc(C)cc1)C(Cl)(Cl)Cl (stereo not drawn),0.737%
15,Cc1ccc(C(=O)Nc2ccccc2C(=O)NC2CCCCC2)cc1S(=O)(=O)N1CCOCC1,12%
16,Cc1cccc(NC(=S)NCCc2ccc(F)cc2)c1C,6.6%
17,CCN1CCC2(CCN(Cc3cn[nH]c3-c3ccc(OC)c(F)c3)C2)C1 (stereo not drawn),-2.52%
18,N=c1c2c(-c3ccccc3)c(-c3ccccc3)n(Cc3ccccc3)c2ncn1CCCO,-6.29%
19,CCNc1ccc(C(=O)OCC(=O)N2c3ccccc3NC(=O)C2(C)C)cc1[N+](=O)[O-],-4.72%
20,COc1cccc(C(=O)NC(=O)Nc2nc(C)cc(C(F)(F)F)n2)c1,-1.67%
21,COc1cc(C(=O)NCC2(c3ccccc3)CCCC2)ccc1OC(C)C,-3%

row,Compound,max response
1,Cn1ccc(=NC=C(C#N)C#N)c2ccccc21,1.04%
2,O=S(=O)(c1ccc(F)cc1)N1CCN=C1SCc1cccc(F)c1,7.74%
3,CCOC(=O)N/N=C/c1cccnc1,11.3%
4,CCOCCc1nn2c(=O)cc(CSCC(=O)Nc3cccc(C)c3C)nc2s1,-4.2%
5,C/C(=N\Nc1ncc(Cl)cc1Cl)c1cccs1,45.9% (active)
6,N=c1oc2ccccc2cc1C(=O)NCc1ccccc1,41.3% (active)
7,CC1CCN(C(=S)c2cccc([N+](=O)[O-])c2)CC1,-0.525%
8,COc1ccc(C)cc1-n1nnnc1SCc1nc2ccccc2c(=O)[nH]1,10.3%
9,Oc1c(Cl)cc(Cl)cc1/C=N/c1ncn[nH]1,-3.31%
10,O=C(C1CC(=O)N(c2ccc(F)cc2)C1)N1CCN(c2ccccc2)CC1 (stereo not drawn),-1.52%
11,Cc1nn(CC(=O)Nc2ccc3c(c2)nc(CN2CCCCC2)n3C)c(=O)c2ccccc12,9.68%
12,CC(=O)N1CCC(N(C(=O)Nc2ccc(Cl)cc2)C(C)C)CC1,9.65% (active)
13,O=C(NNS(=O)(=O)c1ccc([N+](=O)[O-])cc1)C1CCCCC1,10.1%
14,O=C(NNC(=S)NC1CC2CCC1C2)c1ccc(Cl)cc1 (stereo not drawn),11.9% (active)
15,CC(C)C(NS(=O)(=O)c1ccc(-c2ccc(Br)cc2)cc1)C(=O)O (stereo not drawn),7.4%
16,Cc1nc(-c2ccccc2)cn2c1nc1ccccc12,12.4%
17,CCc1ccc(-c2nnn(Cc3nc4ccccc4s3)n2)cc1,38.7% (active)
18,CN(C)S(=O)(=O)c1cccc(NC(=O)Cc2ccsc2)c1,-3.01%
19,O=C(N/N=C/c1ccc2c(c1)OCO2)C(=O)N1CCCC1,46.6% (active)
20,COc1ccc(N/C=C(\C2OC(=O)c3ccccc32)[N+](=O)[O-])cc1 (stereo not drawn),7.23%
21,Cc1cc(C)c(C#N)c(Nc2cccc(Br)c2)n1,0.576%

row,Compound,max response
1,Cc1cccc(NC(=O)c2ccc(COc3ccccc3[N+](=O)[O-])o2)n1,9.42%
2,O=C(Nc1ccccc1F)c1cc(S(=O)(=O)N2CCCCC2)cs1,13.9% (active)
3,NC(=O)COc1ccc(C23CC4CC(CC(C4)C2)C3)cc1,32.3% (active)
4,Cc1cccc(NC(=S)Nc2ccc(Cl)c(Cl)c2)c1,-1.87%
5,CCOc1ccc(OCc2ccc(C(=O)Nc3cccc(C)n3)o2)cc1,21.2% (active)
6,Cc1ccc(-c2csc(NC(=O)c3cnccn3)n2)cc1C,1.6%
7,Cc1cc(C(=O)CSc2nc(N)cc(=O)[nH]2)c(C)n1Cc1ccco1,-1.02%
8,Cc1cccc(NC(=O)c2cccnc2Cl)n1,24.1% (active)
9,C/C(=N\NC(=O)c1cccc(N2CCCC2=O)c1)c1ccc(N)cc1,27%
10,COc1ccc(N2C(=O)CC(Sc3n[nH]c(-c4ccc(C)cc4)n3)C2=O)cc1 (stereo not drawn),-1.55%
11,COC(=O)c1cc(N2CCNCC2)nc2ccccc12,-0.723%
12,O=C(N/N=C/c1ccccn1)C12CC3CC(CC(C3)C1)C2,14.7% (active)
13,Oc1ccc2ccccc2c1N=Nc1nccs1,11.4%
14,COc1ccc(OCCCC(=O)NCCc2ccccc2)cc1,-2.28%
15,CCOC(=O)N1CCN(C(=O)c2ccccc2N(Cc2ccccc2)S(=O)(=O)c2ccc(OC)cc2)CC1,-5.35%
16,CC(NC(=O)CSc1nc2c(cc1C#N)CN(C)CC2)c1ccccc1 (stereo not drawn),-4.77%
17,CCc1ccc(NC2Nc3cc(C)nn3S2)cc1 (stereo not drawn),49.2% (active)
18,Cn1c(=O)c(=O)n(C)c2cc(S(=O)(=O)CCC(=O)N3CCCCC3)ccc21,-2.58%
19,CC(=O)c1cccc(NC(=O)CN2C(=O)c3cccnc3Oc3ccc(Cl)cc32)c1,8.12%
20,O=C(NCCCN1CCCCC1)C1CCCN(c2ncnc3c2nc2n3CCCCC2)C1 (stereo not drawn),-1.32%
21,COC(=O)Cc1ccc(N(Cc2ccccc2F)S(=O)(=O)c2ccc(Br)cc2)cc1,-4.43%
